Measured values reported in PubChem BioAssay (EPA / NIEHS).
Records with an inconclusive call do not appear. The source holds several records for some structures; these can differ, active in one and inactive in another. The source made the active and inactive calls. The calls were made as follows, unless noted: active = hit-call score of the fitted dose curve at least 0.9, where 1 is the maximum; inconclusive = response in the unintended direction; inactive = score below 0.9.

Assays:
[1] = target: Estrogen receptor beta (Homo sapiens) (UniProt Q92731); test: OT_ER_ERbERb_1440: Odyssey Thera (OT) 24-hour HEK293T Protein-Complementation Assay for Estrogen Receptor-beta/-beta Homodimer (AID 2283380);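 also: fluorescence gain from ER beta LBD homodimer complementation read by laser scanning cytometry; scored as signal increase over DMSO baseline for both agonists and antagonists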
Outline: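 Fluorescence increase, nuclear for agonists or whole-cell for antagonists, relative to DMSO vehicle, quantified by laser scanning cytometer after fixation and Draq5 staining. Readout from 24 h treatment of HEK293T cells carrying complementation-paired ER beta LBD (aa 310-547).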

[2] = target: Estrogen receptor (Homo sapiens) (UniProt P03372); test: OT_ERa_GFPERaERE_0480: Odyssey Thera (OT) 8-hour HeLa Transcription Induction Assay for Estrogen Receptor (AID 2283381; active = hit-call score of the fitted dose curve at least 0.9, where 1 is the maximum; inactive = score below 0.9)
Outline: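 GFP-ERE reporter, HeLa, 8 h exposure. Readout: fluorescence microscopy, high-content image analysis. Fit direction positive vs DMSO negative control.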

[3] = target: Estrogen receptor (Homo sapiens) (UniProt P03372); test: OT_ERa_GFPERaERE_0120: Odyssey Thera (OT) 2-hour HeLa Transcription Induction Assay for Estrogen Receptor (AID 2283382)
Outline: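 Fluorescence microscopy read-out: inducible fluorescent protein reporter in HeLa cells, imaged 2 h post-dose. Signal increase over DMSO negative control fitted as single primary endpoint via high content image analysis.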

[4] = target: Retinoic acid receptor RXR-alpha (Homo sapiens) (UniProt P19793); test: OT_NURR1_NURR1RXRa_1440: Odyssey Thera (OT) 24-hour HEK293T Protein Complementation Assay for Nurr1/retinoid X receptor (RXR) (AID 2283386)
Outline: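 Fluorescence PCA read-out; HEK293T; 24 h post-dose; bait/prey fused to reporter fragments; gain-of-signal fit vs DMSO negative control.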

[5] = target: Peroxisome proliferator-activated receptor gamma (Homo sapiens) (UniProt P37231); test: OT_PPARg_PPARgSRC1_1440: Odyssey Thera (OT) 24-hour Protein-Complementation Assay for Peroxisome Proliferator-activated Receptor Gamma/ SRC-1 Co-activator (AID 2283388);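 also: nuclear to cytoplasmic ratio of reconstituted Venus YFP fluorescence in fixed imaged cells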
Outline: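 Transient HEK293T, YFP fragments 1-158/159-239 (mutant IFP1/IFP2) fused to PPARg/SRC-1; 24 h dosing; fix 4% formaldehyde, Draq5; Opera imaging 488/635 nm; N/C ratio, gain vs DMSO.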

[6] = target: Retinoic acid receptor RXR-alpha (Homo sapiens) (UniProt P19793); test: OT_NURR1_NURR1RXRa_0480: Odyssey Thera (OT) 8-hour HEK293T Protein Complementation Assay for Nurr1/retinoid X receptor (RXR) (AID 2283385)
Outline: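 Read-out: fluorescence from protein-fragment complementation between Nurr1 and RXRα in human HEK293T cells, 8 h after dosing. DMSO served as negative control; increased signal counted as activity.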

[7] = target: Peroxisome proliferator-activated receptor gamma (Homo sapiens) (UniProt P37231); test: OT_PPARg_PPARgSRC1_0480: Odyssey Thera (OT) 8-hour Protein-Complementation Assay for Peroxisome Proliferator-activated Receptor Gamma / SRC-1 Co-activator (AID 2283387);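 also: nuclear to cytoplasmic split Venus YFP fluorescence ratio reporting PPARg SRC-1 interaction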
Outline: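 Read-out: 488 nm N/C fluorescence ratio from complemented Venus YFP fragments, ≥350 cells per image, gain-of-signal fitted against DMSO baseline. Fusions of PPARg/SRC-1 with IFP1/IFP2 expressed transiently in HEK293T; compounds applied 8 h.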

[8] = target: mouse Estrogen Receptor alpha (Era), Esr1 (gene 13982) (UniProt P19785); test: NVS_NR_mERa: NovaScreen (NVS) Nuclear Receptor Binding Assay for mouse Estrogen Receptor alpha (Era) (AID 2283378);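 also: hit means loss of bound radioligand signal relative to DMSO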
Outline: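 Test chemicals competed against a specific radioligand for binding to cell-free mouse Era. Duplicate wells at 25 uM were read 18 hours later by filter-based radiodetection, with loss of signal against DMSO scored as activity.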

[9] = target: Bile acid receptor (Homo sapiens) (UniProt Q96RI1); test: OT_FXR_FXRSRC1_0480: Odyssey Thera (OT) 8-hour HEK293T Protein-Complementation Assay for Farnesoid X receptor/SRC-1 Co-activator (AID 2283383)
Outline: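 Fluorescence intensity read-out, 8 h post-dose, HEK293T protein-fragment complementation; FXR bait and SRC-1 prey each linked to reporter fragments. Activity scored as signal increase over DMSO negative control.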

[10] = target: Bile acid receptor (Homo sapiens) (UniProt Q96RI1); test: OT_FXR_FXRSRC1_1440: Odyssey Thera (OT) 24-hour HEK293T Protein-Complementation Assay for Farnesoid X receptor/SRC-1 Co-activator (AID 2283384)
Outline: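 Fluorescence readout, 24 h post-dose, HEK293T; FXR and SRC-1 fused to complementary reporter fragments, association reconstitutes signal. Positive-direction fit vs DMSO baseline.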

[11] = CEETOX_H295R_11DCORT: CeeTox H295R High-throughput Steroidogenesis Assay for 11-Deoxycortisol (11DCORT) (AID 2283432; active = hit-call score of the fitted dose curve at least 0.9, where 1 is the maximum; inactive = score below 0.9;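 as to AC50: 11-deoxycortisol secreted into the medium measured by LC-MS/MS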); conditions: actives raise or lower the signal
Outline: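 H295R cells; 10 uM forskolin prestim 48 h; compound in 0.1% DMSO 48 h; media extracted with MTBE; 11-deoxycortisol by LC-MS/MS, 7-point standard curve; gain/loss vs DMSO baseline; viability by MTT in same wells.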

[12] = CEETOX_H295R_OHPREG: CeeTox H295R High-throughput Steroidogenesis Assay for OH-Pregnenolone (OHPREG) (AID 2283434; active = hit-call score of the fitted dose curve at least 0.9, where 1 is the maximum; inactive = score below 0.9); conditions: actives raise or lower the signal
Outline: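 Secreted 17alpha-hydroxypregnenolone measured by HPLC-MS/MS after liquid-liquid extraction. Human adrenal H295R cells received 48 h forskolin (10 uM) stimulation before 48 h chemical exposure at 0.1% final DMSO; MTT viability in same wells; bidirectional fit against DMSO.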

[13] = CEETOX_H295R_OHPROG: CeeTox H295R High-throughput Steroidogenesis Assay for OH-Progesterone (OHPROG) (AID 2283435; active = hit-call score of the fitted dose curve at least 0.9, where 1 is the maximum; inactive = score below 0.9;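 as to AC50: 17alpha-hydroxyprogesterone secreted into medium measured by HPLC-MS/MS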); conditions: actives raise or lower the signal
Outline: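 HPLC-MS/MS quantification of 17alpha-hydroxyprogesterone secreted by H295R cells after 48 h chemical exposure, following 48 h 10 uM forskolin prestimulation. Gain or loss of signal fitted relative to DMSO. Viability checked by MTT in the same wells.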

[14] = CEETOX_H295R_CORTIC: CeeTox H295R High-throughput Steroidogenesis Assay for Corticosterone (CORTIC) (AID 2283437; active = hit-call score of the fitted dose curve at least 0.9, where 1 is the maximum; inactive = score below 0.9); conditions: actives raise or lower the signal
Outline: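 Medium corticosterone was quantified by tandem mass spectrometry following 48 hours of chemical exposure (0.1% DMSO) in human H295R cells previously stimulated 48 hours with 10 uM forskolin. Viability checked by MTT; chemicals diluted and retested when viability fell below 70%.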

[15] = CEETOX_H295R_CORTISOL: CeeTox H295R High-throughput Steroidogenesis Assay for Cortisol (AID 2283438; active = hit-call score of the fitted dose curve at least 0.9, where 1 is the maximum; inactive = score below 0.9;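 also: cortisol secreted into medium quantified by LC-MS/MS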); conditions: actives raise or lower the signal
Outline: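 Read-out: cortisol in culture medium by reverse-phase C18 HPLC with ESI-positive tandem MS, after MTBE liquid-liquid extraction. Cells: human adrenal H295R, forskolin-primed (10 uM, 48 h) before 48 h chemical exposure in 0.1% DMSO.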

[16] = CEETOX_H295R_DOC: CeeTox H295R High-throughput Steroidogenesis Assay for DOC (AID 2283439; active = hit-call score of the fitted dose curve at least 0.9, where 1 is the maximum; inactive = score below 0.9); conditions: actives raise or lower the signal
Outline: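 Human adrenocortical H295R cells, passages up to 10, received 10 uM forskolin for 48 h before chemical addition. After another 48 h exposure in 0.1% DMSO, secreted DOC was measured by LC-MS/MS, with gain or loss fitted against DMSO controls.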

[17] = CEETOX_H295R_ESTRADIOL: CeeTox H295R High-throughput Steroidogenesis Assay for Estradiol (AID 2283440; active = hit-call score of the fitted dose curve at least 0.9, where 1 is the maximum; inactive = score below 0.9;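 also: estradiol secreted into medium quantified by LC-MS/MS after dansyl derivatisation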); conditions: actives raise or lower the signal
Outline: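 Following OECD 456 with minor changes, H295R cells received 10 uM forskolin for 48 h and then test chemical for 48 h. Hormone output was read by HPLC-MS/MS, with cytotoxic concentrations diluted until MTT viability reached ≥70%.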

[18] = CEETOX_H295R_ESTRONE: CeeTox H295R High-throughput Steroidogenesis Assay for Estrone (AID 2283441; active = hit-call score of the fitted dose curve at least 0.9, where 1 is the maximum; inactive = score below 0.9;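 also: estrone secreted into medium measured by LC-MS/MS after dansyl derivatization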); conditions: actives raise or lower the signal
Outline: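 Forskolin-stimulated H295R cells are treated 48 h with chemical, and estrone in the medium is measured by LC-MS/MS. Activity is fitted in both directions relative to DMSO controls, with chemicals diluted until MTT viability reaches at least 70%.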

[19] = CEETOX_H295R_ANDR: CeeTox H295R High-throughput Steroidogenesis Assay for Androstenedione (ANDR) (AID 2283436; active = hit-call score of the fitted dose curve at least 0.9, where 1 is the maximum; inactive = score below 0.9); conditions: actives raise or lower the signal
Outline: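 Medium from 48 h chemical-treated H295R adrenal cells was extracted with MTBE and androstenedione measured by LC-MS/MS. Activity was fit in both directions relative to DMSO. Cytotoxic concentrations were re-tested after dilution until MTT viability reached ≥70%.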

Measured: AC50

Chain of Estrogen receptor (Homo sapiens) (P03372 whole entry, looked up): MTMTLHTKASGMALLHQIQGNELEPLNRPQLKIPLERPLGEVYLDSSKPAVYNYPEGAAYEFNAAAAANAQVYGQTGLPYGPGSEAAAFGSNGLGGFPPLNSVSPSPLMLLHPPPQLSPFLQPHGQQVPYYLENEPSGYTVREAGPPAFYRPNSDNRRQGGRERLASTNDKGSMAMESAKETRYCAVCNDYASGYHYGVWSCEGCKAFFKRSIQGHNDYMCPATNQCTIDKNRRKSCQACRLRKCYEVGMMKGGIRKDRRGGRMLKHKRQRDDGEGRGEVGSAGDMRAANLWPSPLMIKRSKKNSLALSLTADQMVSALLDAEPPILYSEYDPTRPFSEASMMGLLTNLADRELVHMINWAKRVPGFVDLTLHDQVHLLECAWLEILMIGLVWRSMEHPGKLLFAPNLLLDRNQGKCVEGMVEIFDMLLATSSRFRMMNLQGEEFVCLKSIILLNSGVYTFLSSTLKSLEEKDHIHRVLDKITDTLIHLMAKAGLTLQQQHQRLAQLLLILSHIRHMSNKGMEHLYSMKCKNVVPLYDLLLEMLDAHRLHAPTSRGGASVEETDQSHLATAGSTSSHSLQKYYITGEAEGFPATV
Chain of Peroxisome proliferator-activated receptor gamma (Homo sapiens) (P37231 whole entry, looked up, the tested form may be a part): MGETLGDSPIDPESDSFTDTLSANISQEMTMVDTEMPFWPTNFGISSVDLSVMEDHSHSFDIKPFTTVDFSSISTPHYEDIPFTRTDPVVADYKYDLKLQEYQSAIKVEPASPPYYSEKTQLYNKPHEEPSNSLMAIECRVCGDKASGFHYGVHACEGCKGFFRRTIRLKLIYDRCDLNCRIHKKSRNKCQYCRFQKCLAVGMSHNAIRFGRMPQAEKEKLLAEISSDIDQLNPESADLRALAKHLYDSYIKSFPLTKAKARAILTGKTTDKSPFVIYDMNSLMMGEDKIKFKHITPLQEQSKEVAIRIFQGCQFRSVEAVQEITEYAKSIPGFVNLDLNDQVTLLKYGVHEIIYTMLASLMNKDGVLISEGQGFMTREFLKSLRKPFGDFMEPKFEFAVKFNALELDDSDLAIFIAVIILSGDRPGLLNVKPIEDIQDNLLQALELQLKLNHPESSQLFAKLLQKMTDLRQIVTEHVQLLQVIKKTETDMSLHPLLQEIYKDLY
Chain of Estrogen receptor beta (Homo sapiens) (Q92731 whole entry, looked up, the tested form may be a part): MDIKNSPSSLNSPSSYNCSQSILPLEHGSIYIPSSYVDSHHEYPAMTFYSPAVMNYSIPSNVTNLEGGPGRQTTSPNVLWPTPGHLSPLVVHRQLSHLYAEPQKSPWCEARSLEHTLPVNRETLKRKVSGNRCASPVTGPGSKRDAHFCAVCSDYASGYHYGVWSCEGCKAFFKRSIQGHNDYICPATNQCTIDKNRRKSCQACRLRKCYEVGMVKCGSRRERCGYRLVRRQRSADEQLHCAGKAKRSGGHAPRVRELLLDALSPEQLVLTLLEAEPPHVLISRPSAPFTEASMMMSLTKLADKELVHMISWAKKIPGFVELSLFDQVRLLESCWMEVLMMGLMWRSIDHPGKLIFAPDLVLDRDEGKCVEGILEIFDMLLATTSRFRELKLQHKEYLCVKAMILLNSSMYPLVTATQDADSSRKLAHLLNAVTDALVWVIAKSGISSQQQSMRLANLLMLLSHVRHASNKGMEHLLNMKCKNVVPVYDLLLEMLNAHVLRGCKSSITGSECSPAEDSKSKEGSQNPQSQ
Chain of Bile acid receptor (Homo sapiens) (Q96RI1 whole entry, looked up, the tested form may be a part): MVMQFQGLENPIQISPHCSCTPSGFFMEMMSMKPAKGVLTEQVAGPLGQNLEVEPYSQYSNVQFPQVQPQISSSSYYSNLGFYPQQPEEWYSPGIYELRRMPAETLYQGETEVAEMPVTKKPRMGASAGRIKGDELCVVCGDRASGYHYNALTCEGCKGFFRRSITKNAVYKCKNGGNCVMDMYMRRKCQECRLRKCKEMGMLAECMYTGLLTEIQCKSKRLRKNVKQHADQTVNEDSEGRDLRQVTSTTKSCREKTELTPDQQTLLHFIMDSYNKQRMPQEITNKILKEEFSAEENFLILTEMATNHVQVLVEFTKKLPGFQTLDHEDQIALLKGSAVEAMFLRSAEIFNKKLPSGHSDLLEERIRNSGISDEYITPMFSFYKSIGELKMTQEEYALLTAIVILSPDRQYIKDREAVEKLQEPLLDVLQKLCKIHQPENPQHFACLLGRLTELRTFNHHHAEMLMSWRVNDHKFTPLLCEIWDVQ
Chain of Retinoic acid receptor RXR-alpha (Homo sapiens) (P19793 whole entry, looked up, the tested form may be a part): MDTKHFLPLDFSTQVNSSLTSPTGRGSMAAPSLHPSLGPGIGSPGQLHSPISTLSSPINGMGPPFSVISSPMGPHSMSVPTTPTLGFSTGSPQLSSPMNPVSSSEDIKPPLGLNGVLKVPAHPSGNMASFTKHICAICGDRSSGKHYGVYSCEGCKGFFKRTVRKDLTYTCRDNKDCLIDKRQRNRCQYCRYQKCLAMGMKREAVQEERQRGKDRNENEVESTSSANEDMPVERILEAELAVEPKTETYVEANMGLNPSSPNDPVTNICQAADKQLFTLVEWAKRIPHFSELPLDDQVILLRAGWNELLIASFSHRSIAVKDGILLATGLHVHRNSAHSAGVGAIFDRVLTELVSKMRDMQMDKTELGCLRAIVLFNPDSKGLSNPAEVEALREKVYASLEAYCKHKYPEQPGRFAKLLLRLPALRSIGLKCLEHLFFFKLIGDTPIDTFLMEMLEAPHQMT
Chain of mouse Estrogen Receptor alpha (Era), Esr1 (gene 13982) (P19785 whole entry, looked up): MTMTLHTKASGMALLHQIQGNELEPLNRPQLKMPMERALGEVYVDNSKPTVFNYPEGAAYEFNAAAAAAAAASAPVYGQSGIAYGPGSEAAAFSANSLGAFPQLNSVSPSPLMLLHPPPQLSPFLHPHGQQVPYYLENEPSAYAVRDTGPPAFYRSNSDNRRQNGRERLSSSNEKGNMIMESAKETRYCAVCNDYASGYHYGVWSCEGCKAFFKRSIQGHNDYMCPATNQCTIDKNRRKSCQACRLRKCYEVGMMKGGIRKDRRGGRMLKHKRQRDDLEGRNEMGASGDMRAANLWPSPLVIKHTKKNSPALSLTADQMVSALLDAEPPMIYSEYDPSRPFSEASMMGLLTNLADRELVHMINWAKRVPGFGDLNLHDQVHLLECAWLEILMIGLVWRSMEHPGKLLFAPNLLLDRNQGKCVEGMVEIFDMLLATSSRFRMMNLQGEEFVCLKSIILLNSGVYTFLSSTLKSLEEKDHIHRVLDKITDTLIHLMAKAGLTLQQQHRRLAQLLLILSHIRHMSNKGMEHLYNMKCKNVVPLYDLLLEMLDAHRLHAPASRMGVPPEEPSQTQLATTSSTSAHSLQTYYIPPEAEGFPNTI

Cc1ccc([N+](=O)[O-])cc1
inactive: [1] | [2] | [3] | [4] | [5]

ClC1=C(Cl)C2(Cl)C3C(Cl)C=CC3C1(Cl)C2(Cl)Cl (stereo not drawn)
inactive: [1] | [2] | [3] | [6] | [4] | [7] | [5]

CCC[CH2][Sn]([Cl])([CH2]CCC)[CH2]CCC
inactive: [8] | [2] | [3] | [9] | [6] | [4]
active: [10] 82 µM

OCCOCCO
inactive: [1] | [2] | [3] | [10] | [6] | [4] | [5]

CCCCCCCCCCCCCN1CC(C)OC(C)C1 (stereo not drawn)
inactive: [1] | [2] | [3] | [4] | [7] | [5] | [14] | [15] | [17] | [18]
active: [6] 72.5 µM | [4] 81.7 µM | [11] 9.71 µM | [12] 12.5 µM | [13] 17.6 µM | [16] 6.39 µM

O=[N+]([O-])C(Br)(CO)CO
inactive: [2]

Cc1cc(N=Nc2ccccc2C)ccc1N
inactive: [19]

c1ccc(C2CO2)cc1 (stereo not drawn)
inactive: [6] | [4] | [5]

Clc1ccc(C(c2ccc(Cl)cc2)C(Cl)Cl)cc1
active: [2] 12.2 µM | [3] 12 µM | [6] 92.4 µM | [4] 80.9 µM
inactive: [7] | [5]

Brc1ccc(Oc2ccccc2)cc1
inactive: [2] | [3] | [6] | [4] | [5]

Cc1ccc(N)c(N)c1
inactive: [1] | [6] | [4] | [11] | [12] | [14] | [15] | [16]

CCCCC(CC)COC(=O)c1ccc(C(=O)OCC(CC)CCCC)c(C(=O)OCC(CC)CCCC)c1 (stereo not drawn)
inactive: [6] | [4] | [5]

CC(C)(C)C(O)(CCc1ccc(Cl)cc1)Cn1cncn1 (stereo not drawn)
inactive: [6] | [4] | [7] | [5] | [14]
active: [11] 1.85 µM | [12] 0.503 µM | [13] 0.552 µM | [15] 5.75 µM | [16] 0.26 µM

C=CCc1ccc2c(c1)OCO2
inactive: [1] | [6] | [4] | [5]

COc1cc(C=O)cc2c1[C@H](COC(N)=O)[C@]1(OC(C)=O)ON2C[C@H]2[C@@H]1N2C(C)=O
inactive: [2] | [3] | [5]

CC(C)(C)OOC(=O)c1ccccc1
inactive: [1] | [7] | [5]

Nc1cc(Cl)cc(C(=O)O)c1Cl
inactive: [1] | [7] | [5]

COC(=O)c1ccccc1N
inactive: [1] | [6] | [4] | [5]

N#CC(Br)(Br)C(N)=O
inactive: [6] | [4] | [5] | [12] | [13]

Cc1ccc(N=C=O)cc1N=C=O
inactive: [6] | [4] | [5] | [11] | [12] | [13] | [14] | [15] | [16]

O=C(Oc1ccc(Br)cc1)N1CCN2CCC1CC2
inactive: [2] | [3] | [6] | [4] | [5] | [14] | [15]
active: [11] 6.83 µM | [13] 12.8 µM | [16] 1.06 µM

O=C(O)C1C2CCC(O2)C1C(=O)O (stereo not drawn)
active: [6] 74.3 µM | [4] 32 µM
inactive: [6] | [4]

Cc1ccc(N)cc1
inactive: [6] | [4] | [5]
active: [4] 50 µM

Nc1ccc(Cc2ccc(N)cc2)cc1
active: [11] 40.3 µM | [12] 4.31 µM | [13] 4.68 µM | [15] 24 µM | [16] 65.5 µM
inactive: [9] | [10] | [6] | [4] | [5] | [14]

[As]#[In]
inactive: [1] | [6] | [4] | [12] | [14] | [16]

Cn1cc(-c2ccccc2)c(=O)c(-c2cccc(C(F)(F)F)c2)c1
not listed: [1] | [4] | [8] | [9] | [10] | [17] | [18] | [19]
inactive: all other assays above

c1ccc(N=Nc2ccccc2)cc1
inactive: [6] | [4] | [5] | [11] | [12] | [13] | [14] | [15]

CCCSC(=O)N(CCC)CCC
inactive: [6]

Nc1ccc(Oc2ccc(N)cc2)cc1
active: [11] 24.2 µM | [12] 5.04 µM | [14] 0.493 µM | [15] 26.9 µM | [16] 1.21 µM
inactive: [1] | [6] | [4] | [5] | [13]

O=Cc1ccco1
inactive: [6] | [4]

C1=Cc2cccc3cccc1c23
inactive: [6] | [4] | [7] | [5]

Oc1ccccc1Cl
inactive: [6] | [4] | [7] | [5]

CCN(CC)N=O
inactive: [9] | [10] | [6] | [4] | [5]

CCC12COCN1COC2
inactive: [2] | [3] | [6] | [4] | [7] | [5]

CCOc1cccc(C2(N3CCN(c4ccccc4)CC3)CCC(C)CC2)c1 (stereo not drawn)
active: [12] 81.7 µM | [13] 35.7 µM | [14] 23.6 µM | [16] 29.8 µM
inactive: [2] | [3] | [6] | [4] | [7] | [5] | [11] | [15]
